For 33 compounds, Potency results are on record in PubChem BioAssay AID624047 (National Center for Advancing Translational Sciences (NCATS), 2012).

The source made the active and inactive calls. The call rests on the fitted dose curve; in most records, active means well fitted inhibition curve with a large enough effect; inactive means flat fitted curve, though single readings scatter.

This test deals with Dual specificity protein kinase CLK1 (Homo sapiens) (UniProt P49759). Kind of test: Reaction Biology data for inhibitors of CLK1: Probe SAR. As to conditions: Reaction Biology CLK1 kinase assay, 10 uM ATP; series mostly up to 10 µM. The text has this: Alternative splicing of pre-mRNAs plays a major role in the regulation of eukaryotic gene expression. Alternative splicing is now thought to be one of the primary reasons for the complexity of higher organisms leading to an average of three protein isoforms per gene. Aberrant splicing can lead to a number of diseases and is known to play a role in rare genetic diseases such as progeria syndrome. Hutchinson-Gilford Progeria Syndrome (HGPS) is a pediatric premature aging disease caused by a spontaneous mutation in the lamin A/C (LMNA) gene due to a single point mutation in the lamin A gene effecting 1 in 4 million people. To identify both specific splicing modulators of the lamin A gene as well as general splicing modulators, a cell-based HTS assay was developed using a minigene reporter system (AIDs, 1459 & 1487). […] This AID summarizes the characterization of lead compounds in Clk1. NIH Molecular Libraries Probe Production Centers Network [MLPCN] NIH Chemical Genomics Center [NCGC] MLPCN Grant: MH084827 Assay Submitter (PI): Tom Misteli
Sequence of Dual specificity protein kinase CLK1 (Homo sapiens) (P49759 whole entry, looked up, canonical isoform): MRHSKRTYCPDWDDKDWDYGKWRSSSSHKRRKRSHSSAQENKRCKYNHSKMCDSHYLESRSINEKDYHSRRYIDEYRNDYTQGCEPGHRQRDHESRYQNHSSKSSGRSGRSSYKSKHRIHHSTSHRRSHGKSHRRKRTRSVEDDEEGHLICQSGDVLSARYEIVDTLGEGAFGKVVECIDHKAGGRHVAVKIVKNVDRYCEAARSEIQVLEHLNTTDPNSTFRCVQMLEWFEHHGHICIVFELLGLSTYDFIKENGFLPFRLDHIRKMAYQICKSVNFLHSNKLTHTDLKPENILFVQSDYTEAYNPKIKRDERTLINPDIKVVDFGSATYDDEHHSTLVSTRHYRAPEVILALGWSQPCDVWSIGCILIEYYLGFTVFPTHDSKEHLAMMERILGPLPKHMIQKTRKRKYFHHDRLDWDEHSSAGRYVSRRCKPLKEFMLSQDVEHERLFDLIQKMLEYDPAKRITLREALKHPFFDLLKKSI
Compound IC50s were determined at Reaction Biology (http://www.reactionbiology.com) with ten concentration points starting at 10 uM in the assay using a 3-fold dilution series. The control compound staurosporine was also tested in the 10-dose IC50 mode with the same 3-fold serial dilution, again starting at 10 uM. All kinase reactions were performed using 10 uM ATP in the assay. 100% activity was taken from kinase reactions with DMSO alone (the vehicle used for compound stock solutions).
For `Brc1ccc(CNc2nccc(-c3ccc4c(c3)OCO4)n2)cc1Br`, the Potency is 24.1 nM (active).

As to `FC(F)(F)c1cccc(Nc2nccc(-c3ccc4c(c3)OCO4)n2)c1`, the Potency was 33.6 nM (active).

In the case of `Cc1nc(CN(C)c2ncnc3ccc(-c4ccc5c(c4)OCO5)cc23)cs1`, the Potency is 9.3 nM (active).

As to `c1cc(-c2ccc3c(c2)OCO3)nc(Nc2ccc3c(c2)OCO3)n1`, the Potency is 180 nM (active).

Take `COc1cccc(-c2ccnc(NCc3ccc(Cl)cc3)n2)c1`: the Potency result was “inactive”.

Consider `COc1ccc(-c2ccnc(NCc3ccc(Cl)cc3)n2)cc1`, for which the Potency is 277 nM (active).

Take `c1cncc(CNc2ccnc(-c3ccc4[nH]ncc4c3)n2)c1`: the Potency is 964 nM (active).

Consider `Clc1ccc(CNc2ccnc(-c3ccc4[nH]ncc4c3)n2)cc1Cl`, for which the Potency is 1780 nM (active).

Take `Brc1cc(Br)cc(CNc2nccc(-c3ccc4c(c3)OCO4)n2)c1`: the Potency was 13 nM (active).

As for `Clc1ccc(CNc2ccnc(-c3ccc4c(c3)OCO4)n2)cc1Cl`, the Potency result was “inactive”.

On to `Clc1cc(Cl)cc(CNc2ncncc2-c2ccc3c(c2)OCO3)c1`, for which the Potency is 68.4 nM (active).

On to `Cc1nc(CN(C)c2ncnc3ccc(-c4ccc5[nH]ncc5c4)cc23)cs1`, for which the Potency was 47.5 nM (active).

With `c1nc(NCC2CCCO2)c2cc(-c3ccc4c(c3)OCO4)ccc2n1` (stereo not drawn), the Potency was 52.8 nM (active).

Turning to `Cc1nc(CNc2ncnc3ccc(-c4ccc5c(c4)OCO5)cc23)cs1`, the Potency is 30.4 nM (active).

`Clc1ccc(Nc2nccc(-c3ccc4c(c3)OCO4)n2)cc1`: the Potency was 1260 nM (active).

As to `O=[N+]([O-])c1cc(Nc2nccc(-c3ccc4c(c3)OCO4)n2)cc(C(F)(F)F)c1`, the Potency was 32.3 nM (active).

Consider `Clc1ccc(CNc2ncncc2-c2ccc3c(c2)OCO3)cc1`, for which the Potency was 2370 nM (active).

In the case of `c1cncc(CNc2nccc(-c3ccc4[nH]ncc4c3)n2)c1`, the Potency was 72.8 nM (active).

Take `COc1ccc(-c2ccnc(NCc3ccc(Cl)c(Cl)c3)n2)cc1OC`: the Potency result was “inactive”.

For the compound `Clc1ccc(CNc2ncncc2-c2ccc3c(c2)OCO3)cc1Cl`, the Potency is 626 nM (active).

Take `Cc1c(-c2ccnc(NCc3ccc(Cl)cc3)n2)sc(=O)n1C`: the Potency was 74.8 nM (active).

With `Clc1cc(Cl)cc(CNc2nccc(-c3ccc4c(c3)OCO4)n2)c1`, the Potency is 1.9 nM (active).

As to `Clc1ccc(CNc2nccc(-c3ccc4c(c3)OCO4)n2)cc1Cl`, the Potency is 8.3 nM (active).

On to `COc1ccc(-c2ccnc(NCc3ccc(Cl)c(Cl)c3)n2)cc1`, for which the Potency is 76.5 nM (active).

`c1cncc(CNc2ncncc2-c2ccc3c(c2)OCO3)c1`: the Potency was 4800 nM (active).

Consider `Clc1ccc(CNc2nccc(-c3ccc4c(c3)OCCO4)n2)cc1Cl`, for which the Potency was 15.8 nM (active).

Consider `Clc1ccc(CNc2nccc(-c3ccc4cn[nH]c4c3)n2)cc1Cl`, for which the Potency is 183 nM (active).

Regarding `Clc1ccc(CNc2nccc(-c3ccc4[nH]ncc4c3)n2)cc1Cl`, the Potency was 41.5 nM (active).

As to `c1cncc(CNc2ccnc(-c3ccc4cn[nH]c4c3)n2)c1`, the Potency was 1600 nM (active).

Regarding `Cc1c(-c2ccnc(NCc3cccnc3)n2)sc(=O)n1C`, the Potency is 44.9 nM (active).

`COc1cccc(-c2ccnc(NCc3ccc(Cl)c(Cl)c3)n2)c1`: the Potency is 5460 nM (active).

In the case of `FC(F)(F)c1cc(Br)cc(Nc2nccc(-c3ccc4c(c3)OCO4)n2)c1`, the Potency is 102 nM (active).

For `c1cncc(CNc2nccc(-c3ccc4c(c3)OCO4)n2)c1`, the Potency was 11.3 nM (active).
